Unmarked numbers belong to inactive results. Results filed as inconclusive are left out. Active and inactive are the calls of the source. Unless noted, the call rests on the fitted dose curve; in most records, active means well fitted curve in either direction with a large enough effect (not every such curve was filed as active); inconclusive means small, poorly fitted or top-dose-only effect, or another doubt; inactive means flat fitted curve, though single readings scatter.

Experiment [1] has as its target Lysosomal acid glucosylceramidase (Homo sapiens) (UniProt P04062). In words: Glucocerebrosidase-p2 (AID 348; in the data active means potency below about 10 µM; further: potency means the concentration at half of the fitted maximal effect). Conditions: purified GBA, blue fluorogenic substrate, 40 min. The gist of the method:
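Normal human glucocerebrosidase (0.2 nM) with blue fluorogenic substrate (80 uM final) in citrate/phosphate pH 5.9 with 10mM sodium taurocholate, 0.01% tween-20; 40 min RT, NaOH/glycine stop; fluorescence Ex 365/Em 440; AC50 from a titration from 0.6 nM upwards.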

A short description of experiment [2]: AP1 Signaling Pathway (AID 357).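 Further: ME-180 reporter cells stimulated with EGF at its EC50 level; on the % scale 0 is the no-effect control and ±100 the full control effect.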 Conditions: ME-180 AP-1-bla reporter, EGF-induced, beta-lactamase ratio, 5 h; at 7.69 µM (top of the series) unless noted. The gist of the method: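 AP-1-bla ME-180 cells, Opti-MEM + 0.5% dialyzed FBS, plated overnight 37 °C. Cpd titration + EC50 EGF, 5 h 37 °C. CCF4 2.5 h RT; ex 405, em 460/530 ratio → %activity, AC50.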
Experiment [3] has as its target Cytochrome P450 1A2 (Homo sapiens) (UniProt P05177). In words: p450-cyp1a2 (AID 410; calls by dose curve; further: potency means the concentration at half of the fitted maximal effect;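 on activity change, negative = inhibition: -100% = full effect of reference inhibitor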). As to conditions: recombinant CYP1A2, luciferin-ME demethylation, luminescence; series mostly up to 11.4 µM. An outline of the steps: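 Read-out is luminescence from luciferin produced by CYP1A2 demethylation of Luciferin-ME (100uM, at Km). Detection reagent stopped the 60 min NADPH-dependent reaction; signals were normalized to 57 uM furafylline.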

Experiment [4] in a line: NFAT Signaling Pathway (AID 444).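 Further: carbachol stimulus at about its EC50 of 1 µM final; on the % scale 0 is the no-effect control and ±100 the full control effect.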 As to conditions: Jurkat NFAT-bla M1, carbachol, beta-lactamase ratio, 5 h; at 7.69 µM (top of the series) unless noted. The gist of the method: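 Jurkat cells carrying an NFAT-driven β-lactamase reporter and co-transfected muscarinic M1 receptor were treated with compound plus carbachol (1 uM final, an EC50 level) for 5 h at 37 °C. CCF4 loading followed for 1 h at RT; 460/530 nm ratio gave %activity.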

A short description of experiment [5]: Stat Signaling Pathway (AID 446).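 Further: ME-180 cervical cancer cells given 40 pM IL-6 alongside compound; SIE-controlled beta-lactamase reporter measured as 460/530 nm FRET emission ratio; on the % scale 0 is the no-effect control and ±100 the full control effect.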 Conditions: ME-180 SIE beta-lactamase reporter, IL-6 stimulated, 5 h; at 7.69 µM (top of the series) unless noted. An outline of the steps: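 Normalization used AC90 stimulation (300 pM IL-6) and AC90 inhibition (125 nM pan-JAK inhibitor at 40 pM IL-6). The underlying signal is SIE-driven beta-lactamase in ME-180 cells after 5 h IL-6 exposure with compound.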

Experiment [6] deals with Glucocorticoid receptor (Homo sapiens) (UniProt P04150). In words: GR-GFP Redistribution (AID 450;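 active means compounds whose dose series gives a full or clear partial fitted curve of increased nuclear translocation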; further: potency means the concentration at half of the fitted maximal effect). Conditions: U2OS GR-GFP nuclear translocation, laser cytometry, 2 h.
Experiment [7] has the same target. In words: GR-EFC Redistribution (AID 451; calls by dose curve; further: potency means the concentration at half of the fitted maximal effect). As to conditions: CHO-K1 GR-EFC translocation, beta-gal luminescence, 2 h. The gist of the method:
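CHO-K1 cells stably expressing nuclear-localized β-gal enzyme acceptor and GR fused C-terminally to the enzyme donor fragment; ligand-driven nuclear translocation restores β-gal by complementation. Compounds titrated up to 46 uM final, 2 h at 37 °C; luminescence read.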

Experiment [8] deals with Mitogen-activated protein kinase 10 (Mus musculus) (UniProt Q61831). In words: JNK3 AlphaScreen Assay (AID 530).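 Further: kinase came from lysate of stimulated human HepG2 cells; signal reports phosphorylation of biotinylated GST-cJun 1-79 at Ser73 with 10 µM ATP; on the % scale 0 is the no-effect control and ±100 the full control effect.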 As to conditions: JNK3 lysate, c-Jun phosphorylation; series mostly up to 11.4 µM. The gist of the method:
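Biotinylated GST-cJun(1-79) served as substrate for JNK3 in HepG2 lysates stimulated with IL-1beta and TNF-alpha. ATP was 10 uM final, pH 7.6. Ser73 phosphorylation was quantified by AlphaScreen (680 nm excitation).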
(Bead proximity is the source of the signal in Alpha formats.)

The target in experiment [9] is Cytochrome P450 2D6 (Homo sapiens) (UniProt P10635). In words: qHTS Assay for Inhibitors and Substrates of Cytochrome P450 2D6 (AID 891; active means well fitted curve in the direction sought with a large enough effect; an effect the other way counts as inactive or inconclusive; further: potency means the concentration at half of the fitted maximal effect; nearly all actives have a fitted effect of over 60% in size). As to conditions: recombinant CYP2D6, luciferin-ME EGE luminescence; series mostly up to 11.4 µM. The gist of the method: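 Luminescent read-out of luciferin formed by 5 nM human CYP2D6 demethylating 30 uM Luciferin-ME EGE (Km level) over 60 min at room temperature after NADPH regeneration addition. Data normalized to full inhibition by 1.43 uM quinidine.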

Experiment [10] in a line: qHTS Assay for Identification of Small Molecule Agonists for Hypoxia Response Element Signaling Pathway (AID 914; active means well fitted activation curve with a large enough effect in the signal ratio, with a control signal flat, not every such curve was filed as active; the % refers to the signal ratio; further: % of control where 0% means no effect). Conditions: ME-180 (cervical carcinoma) HRE-bla reporter, beta-lactamase ratio, CoCl2, 17 h; activation: stronger effect = higher value. The gist of the method:
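Cells were plated overnight, pin-dosed with compound in a titration series, co-stimulated with EC50 CoCl2 and incubated 17 hours at 37 degrees Celsius. CCF4 substrate was then loaded, and AC50 values came from the 460nm/530nm ratio.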
For orientation: In qHTS, concentration-response curves come from the screen itself.

The target of experiment [11] is 3',5'-cyclic-AMP phosphodiesterase 4B (Homo sapiens) (UniProt Q07343). In words: qHTS Assay for Inhibitors of PDE-IV (AID 607; active means well fitted activation curve with a large enough effect in the main read-out, with a control signal flat, not every such curve was filed as active; further: % of control where 0% means no effect). As to conditions: HEK293 ACTOne CNG channel cells, membrane potential fluorescence; series mostly up to 22.9 µM. The gist of the method:
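HEK293 ACTOne cells with CNG channel (1000/well), endogenous PDE4; membrane potential dye, compounds up to 22.9 uM final. Fluorescence Ex 535/Em 590; RO 20-1724 (100 uM final) as reference.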

Experiment [12] addresses Cytochrome P450 3A4 (Homo sapiens) (UniProt P08684). In words: qHTS Assay for Inhibitors and Substrates of Cytochrome P450 3A4 (AID 884; active means well fitted curve in the direction sought with a large enough effect; an effect the other way counts as inactive or inconclusive; further: on the % scale 0 is the no-effect control and ±100 the full control effect; nearly all actives have a fitted effect of over 50% in size). Conditions: recombinant CYP3A4, Luciferin-PPXE luminescence; series mostly up to 57.1 µM. The gist of the method: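 Luminescent readout of luciferin produced by CYP3A4 (20 nM) dealkylation of Luciferin-PPXE, 25 uM (its KM). NADPH-driven reaction ran 60 min at RT after 10 min compound preincubation; data scaled to 57 uM ketoconazole as 100% inhibition.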

For experiment [13] the target is unchanged. In words: qHTS Assay for Activators of Cytochrome P450 3A4 (AID 885; active means well fitted curve in the direction sought with a large enough effect; an effect the other way counts as inactive or inconclusive; further: potency means the concentration at half of the fitted maximal effect; nearly all actives have a fitted effect of over 65% in size). As to conditions: recombinant CYP3A4, Luciferin-PPXE luminescence, 60 min; series mostly up to 11.4 µM. An outline of the steps: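 Human CYP3A4 dealkylates Luciferin-PPXE to luciferin, which luciferase detection converts to light. Substrate was at its KM (25uM), buffer 200mM KPO4, reaction 60 min at RT.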

In experiment [14] the target is Cytochrome P450 2C19 (Homo sapiens) (UniProt P33261). In words: qHTS Assay for Inhibitors and Substrates of Cytochrome P450 2C19 (AID 899; active means well fitted curve in the direction sought with a large enough effect; an effect the other way counts as inactive or inconclusive; further: potency means the concentration at half of the fitted maximal effect; nearly all actives have a fitted effect of over 60% in size). As to conditions: recombinant CYP2C19, luciferin-H EGE luminescence; series mostly up to 11.4 µM. An outline of the steps: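 NADPH-dependent conversion of Luciferin-H EGE (10uM, at KM) by 5nM enzyme in 50mM KPO4, 60 min at 37C following 10 min compound preincubation. Stopped with luciferin detection buffer; luminescence read after 20 min.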
Chain of Cytochrome P450 2C19 (Homo sapiens) (P33261 whole entry, looked up): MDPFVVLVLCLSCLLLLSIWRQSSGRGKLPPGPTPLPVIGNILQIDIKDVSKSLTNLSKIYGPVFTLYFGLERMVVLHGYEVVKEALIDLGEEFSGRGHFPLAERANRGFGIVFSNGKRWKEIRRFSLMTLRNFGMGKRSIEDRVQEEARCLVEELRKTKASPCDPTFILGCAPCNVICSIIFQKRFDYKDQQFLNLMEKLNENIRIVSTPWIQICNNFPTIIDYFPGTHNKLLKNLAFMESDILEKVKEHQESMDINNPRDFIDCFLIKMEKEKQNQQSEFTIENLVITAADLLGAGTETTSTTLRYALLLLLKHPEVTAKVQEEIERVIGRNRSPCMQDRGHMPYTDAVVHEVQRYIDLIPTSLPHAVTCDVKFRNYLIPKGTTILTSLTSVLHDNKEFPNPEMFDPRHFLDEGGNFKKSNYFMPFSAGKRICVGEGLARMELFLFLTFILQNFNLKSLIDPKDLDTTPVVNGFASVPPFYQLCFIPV

Chain of 3',5'-cyclic-AMP phosphodiesterase 4B (Homo sapiens) (Q07343 whole entry, looked up): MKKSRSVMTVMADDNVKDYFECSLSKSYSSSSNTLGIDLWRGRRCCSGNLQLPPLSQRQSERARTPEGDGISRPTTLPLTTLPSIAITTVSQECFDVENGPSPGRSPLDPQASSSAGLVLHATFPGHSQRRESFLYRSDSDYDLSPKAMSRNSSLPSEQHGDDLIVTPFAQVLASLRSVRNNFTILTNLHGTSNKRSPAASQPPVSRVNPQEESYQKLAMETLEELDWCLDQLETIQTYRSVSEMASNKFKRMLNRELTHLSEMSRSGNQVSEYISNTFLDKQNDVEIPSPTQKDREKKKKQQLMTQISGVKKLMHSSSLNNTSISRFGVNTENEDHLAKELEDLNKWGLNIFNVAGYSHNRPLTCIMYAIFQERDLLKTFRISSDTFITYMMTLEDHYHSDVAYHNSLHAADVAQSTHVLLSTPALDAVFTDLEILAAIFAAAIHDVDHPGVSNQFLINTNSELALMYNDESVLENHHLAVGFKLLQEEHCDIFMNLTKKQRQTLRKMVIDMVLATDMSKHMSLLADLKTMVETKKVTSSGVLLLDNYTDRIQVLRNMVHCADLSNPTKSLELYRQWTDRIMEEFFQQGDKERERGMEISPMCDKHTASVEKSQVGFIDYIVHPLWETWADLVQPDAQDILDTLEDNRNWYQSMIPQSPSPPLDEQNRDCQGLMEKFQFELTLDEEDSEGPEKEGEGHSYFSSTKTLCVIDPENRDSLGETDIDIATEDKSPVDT
Chain of Lysosomal acid glucosylceramidase (Homo sapiens) (P04062 whole entry, looked up): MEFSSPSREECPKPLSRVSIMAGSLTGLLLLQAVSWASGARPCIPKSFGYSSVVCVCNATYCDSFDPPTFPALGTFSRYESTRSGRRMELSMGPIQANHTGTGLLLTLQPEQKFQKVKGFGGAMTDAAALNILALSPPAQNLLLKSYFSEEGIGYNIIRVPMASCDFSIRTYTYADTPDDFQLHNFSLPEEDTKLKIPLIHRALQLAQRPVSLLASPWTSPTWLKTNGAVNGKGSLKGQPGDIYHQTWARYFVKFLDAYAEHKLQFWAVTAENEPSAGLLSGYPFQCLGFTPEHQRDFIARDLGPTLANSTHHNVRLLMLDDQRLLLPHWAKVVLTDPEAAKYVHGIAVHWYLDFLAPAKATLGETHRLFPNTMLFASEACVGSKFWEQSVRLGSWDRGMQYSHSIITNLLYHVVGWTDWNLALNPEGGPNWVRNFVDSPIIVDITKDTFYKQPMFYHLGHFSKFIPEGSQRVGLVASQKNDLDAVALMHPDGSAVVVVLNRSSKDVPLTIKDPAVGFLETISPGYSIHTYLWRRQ
Chain of Glucocorticoid receptor (Homo sapiens) (P04150 whole entry, looked up): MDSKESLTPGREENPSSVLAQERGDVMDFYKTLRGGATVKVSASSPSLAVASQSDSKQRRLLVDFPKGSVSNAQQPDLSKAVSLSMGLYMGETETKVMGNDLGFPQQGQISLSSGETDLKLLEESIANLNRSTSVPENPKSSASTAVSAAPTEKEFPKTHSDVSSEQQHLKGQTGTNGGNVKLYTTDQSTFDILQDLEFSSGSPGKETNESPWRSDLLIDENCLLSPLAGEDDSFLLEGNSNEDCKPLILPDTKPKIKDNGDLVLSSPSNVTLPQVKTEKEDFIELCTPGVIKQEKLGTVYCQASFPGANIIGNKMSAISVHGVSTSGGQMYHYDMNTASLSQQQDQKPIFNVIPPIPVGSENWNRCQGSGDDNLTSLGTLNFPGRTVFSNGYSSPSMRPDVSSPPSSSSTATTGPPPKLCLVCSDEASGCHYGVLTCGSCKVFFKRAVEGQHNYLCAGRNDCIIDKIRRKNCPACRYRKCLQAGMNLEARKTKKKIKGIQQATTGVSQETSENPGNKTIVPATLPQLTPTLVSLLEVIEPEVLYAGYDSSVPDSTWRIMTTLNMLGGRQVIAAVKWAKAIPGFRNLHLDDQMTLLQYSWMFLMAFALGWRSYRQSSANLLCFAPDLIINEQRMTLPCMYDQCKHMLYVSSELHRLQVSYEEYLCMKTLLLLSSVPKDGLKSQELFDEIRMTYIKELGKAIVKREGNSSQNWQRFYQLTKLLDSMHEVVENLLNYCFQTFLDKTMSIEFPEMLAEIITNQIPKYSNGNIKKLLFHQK
Chain of Cytochrome P450 1A2 (Homo sapiens) (P05177 whole entry, looked up): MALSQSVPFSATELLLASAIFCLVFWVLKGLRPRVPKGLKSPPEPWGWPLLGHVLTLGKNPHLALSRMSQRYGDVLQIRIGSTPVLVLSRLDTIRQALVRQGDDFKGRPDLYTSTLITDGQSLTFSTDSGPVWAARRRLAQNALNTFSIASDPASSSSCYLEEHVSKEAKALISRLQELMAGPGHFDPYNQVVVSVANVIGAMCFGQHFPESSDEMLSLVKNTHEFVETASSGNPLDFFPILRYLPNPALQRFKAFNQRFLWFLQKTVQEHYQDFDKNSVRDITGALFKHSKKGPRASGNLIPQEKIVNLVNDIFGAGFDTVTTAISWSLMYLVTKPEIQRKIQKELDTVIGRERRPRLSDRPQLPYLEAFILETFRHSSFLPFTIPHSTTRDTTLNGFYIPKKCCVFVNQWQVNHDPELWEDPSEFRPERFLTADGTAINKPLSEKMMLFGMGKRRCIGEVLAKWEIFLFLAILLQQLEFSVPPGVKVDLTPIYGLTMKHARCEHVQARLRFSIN
Chain of Cytochrome P450 3A4 (Homo sapiens) (P08684 whole entry, looked up): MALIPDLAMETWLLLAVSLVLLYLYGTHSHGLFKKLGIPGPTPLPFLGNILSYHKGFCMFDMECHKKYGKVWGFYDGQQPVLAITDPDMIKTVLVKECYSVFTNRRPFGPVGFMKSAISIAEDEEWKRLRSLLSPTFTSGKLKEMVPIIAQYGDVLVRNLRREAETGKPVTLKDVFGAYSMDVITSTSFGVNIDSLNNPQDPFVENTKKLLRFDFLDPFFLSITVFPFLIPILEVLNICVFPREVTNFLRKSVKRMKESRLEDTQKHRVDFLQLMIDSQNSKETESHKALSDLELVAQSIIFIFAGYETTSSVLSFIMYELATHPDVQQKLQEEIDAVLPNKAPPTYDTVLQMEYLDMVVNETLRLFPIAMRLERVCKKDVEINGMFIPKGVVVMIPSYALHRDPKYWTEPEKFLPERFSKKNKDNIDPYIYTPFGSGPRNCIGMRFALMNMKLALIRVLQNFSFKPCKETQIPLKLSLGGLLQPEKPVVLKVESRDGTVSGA
Chain of Cytochrome P450 2D6 (Homo sapiens) (P10635 whole entry, looked up): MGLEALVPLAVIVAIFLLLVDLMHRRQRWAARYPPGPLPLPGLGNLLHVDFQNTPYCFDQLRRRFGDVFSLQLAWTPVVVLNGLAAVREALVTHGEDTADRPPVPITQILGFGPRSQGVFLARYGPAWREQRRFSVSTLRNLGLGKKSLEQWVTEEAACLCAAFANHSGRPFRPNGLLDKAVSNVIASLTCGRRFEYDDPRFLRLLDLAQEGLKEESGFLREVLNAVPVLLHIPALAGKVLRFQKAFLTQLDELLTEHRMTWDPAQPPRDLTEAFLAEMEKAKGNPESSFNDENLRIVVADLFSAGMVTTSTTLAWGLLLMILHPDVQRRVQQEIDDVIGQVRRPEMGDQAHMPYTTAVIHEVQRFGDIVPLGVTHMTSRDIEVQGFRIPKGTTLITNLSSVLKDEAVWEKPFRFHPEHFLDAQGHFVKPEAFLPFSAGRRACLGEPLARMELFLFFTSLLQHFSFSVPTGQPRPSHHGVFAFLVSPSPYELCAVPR

Regarding `CCCCn1cnc2c(c(CC#N)nn2-c2ccccc2)c1=N`, the Potency in experiment [1] was above 11.4 µM; in experiment [3] it was 1 µM (active); in experiment [6], above 46 µM; in experiment [7], above 9.22 µM; in experiment [9] it was 0.398 µM (active). The activity change, negative = inhibition in experiment [2] is -12%; in experiment [4], -1.01%. For the same molecule, in experiment [5], the activity, negative = inhibition was -0.662%. In addition, the Potency result in [8] was “inactive”. Further, the activation in [10] is 16.2%.
As to `CC(C)N(CC(=O)O)CC(=O)O`, the figures for the Potency in experiment [1], in experiment [6] and in experiment [7] were above 11.4 µM, above 46 µM and above 9.22 µM, respectively. Moreover, the activity change, negative = inhibition is 11.5% in [2] and 4.66% in experiment [4]. Moreover, the Potency result in [3] and in experiment [11] was “inactive” in each case. Moreover, in [5], the activity, negative = inhibition was 10.4%.
Turning to `N=C(N)[C@H](N=Nc1ccccc1)C(N)=O`, the Potency was above 11.4 µM in [1], 0.794 µM (active) in experiment [3], above 46 µM in [6] and above 9.22 µM in experiment [7]. In addition, the activity change, negative = inhibition in experiment [2] was 20.5%; in experiment [4], 1.62%. Also, in experiment [5], the activity, negative = inhibition was 1.3%. In addition, the Potency result in [8] and in [11] was “inactive” each time. The activation in experiment [10] was 1%.
Regarding `CC(=O)OCC(=O)[C@]12OC(C)(C)O[C@@H]1C[C@H]1[C@H]3CC=C4C[C@@H](O)CC[C@]4(C)[C@H]3CC[C@]12C`, the Potency in experiment [1] was above 11.4 µM; in experiment [6] it was above 46 µM; in experiment [7], above 9.22 µM; in experiment [13] it was 3.16 µM (active). Also, the activity change, negative = inhibition was 8.77% in experiment [2], -9.45% in experiment [4] and 69.9% [at 11.4 µM] in experiment [12]. Further, the Potency result in [3] and in experiment [8] was “inactive” in each case. The activity, negative = inhibition in experiment [5] is 5.43%.
For the molecule `O=c1cnc2cnc(Oc3ccccc3)nc2n1CCc1ccccc1`, the Potency in experiment [1] is above 11.4 µM; in experiment [3] it was 3.16 µM (active); in experiment [6], above 9.22 µM; in experiment [7], above 46 µM; in experiment [14], 6.31 µM (active). The results for the activity change, negative = inhibition in experiment [2] and in experiment [4] were 6.02% and -28.7%, respectively. In addition, in experiment [5], the activity, negative = inhibition was -4.75%. Besides, in experiment [8], the Potency entry was “inactive”.
Regarding `C[C@@H]1NCC[C@H](CC(=O)O)[C@H]1CC(=O)O`, the Potency in experiment [1] is above 11.4 µM; in experiment [6], above 46 µM; in [7] it was above 9.22 µM. Moreover, the activity change, negative = inhibition in experiment [2] was 8.61%; in [4], -12%. The Potency result in [3], in experiment [8] and in experiment [11] was “inactive” in each case. Besides, the activity, negative = inhibition in experiment [5] is 8.09%. Further, the activation in experiment [10] is 3.32%.
In the case of `O=C(O)NCc1ccccc1` (tested in a mixture with another compound), the Potency in experiment [1] was above 11.4 µM; in experiment [3], 3.16 µM (active); in experiment [6], above 46 µM; in [7], above 9.22 µM; in experiment [9], 3.98 µM (active). The values for the activity change, negative = inhibition in experiment [2] and in experiment [4] were 4.23% and -18.9%, respectively. Also, the activity, negative = inhibition in experiment [5] is 1.18%. The Potency result in experiment [8] was “inactive”. For the same molecule, the activation in experiment [10] was 1.79%.
As for `O=C(O)c1ccc(C(=O)O)c(C(=O)O)c1.[NH-][C@@H]1CCCC[C@@H]1[NH-].[Pt]`, the Potency was above 11.4 µM in [1], above 46 µM in [6] and above 9.22 µM in experiment [7]. Also, the activity change, negative = inhibition in experiment [2] is 0.428%; in experiment [4] it was -9.87%. For the same molecule, the Potency entry in [3] and in experiment [11] was “inactive” each time. In addition, in [5], the activity, negative = inhibition is -6.09%.

The values above are taken from PubChem BioAssay (NCATS).
